D2 PAM-1 – Beta-Arrestin HTS for Positive Allosteric Modulators of the Human D2 Dopamine Receptor: Potentiators. potentiation, % (concentration not given with the values). actives 0.23% (n = 360,000). D(2) dopamine receptor (Homo sapiens), P14416. DiscoveRx D2 beta-arrestin cells, luminescence, 90 min; 100% = 57 uM dopamine signal. AID 624464, 2012; in the data active means potentiation above about 50%; inconclusive means mostly about 30% to 49%
Target sequence (P14416 whole entry, looked up): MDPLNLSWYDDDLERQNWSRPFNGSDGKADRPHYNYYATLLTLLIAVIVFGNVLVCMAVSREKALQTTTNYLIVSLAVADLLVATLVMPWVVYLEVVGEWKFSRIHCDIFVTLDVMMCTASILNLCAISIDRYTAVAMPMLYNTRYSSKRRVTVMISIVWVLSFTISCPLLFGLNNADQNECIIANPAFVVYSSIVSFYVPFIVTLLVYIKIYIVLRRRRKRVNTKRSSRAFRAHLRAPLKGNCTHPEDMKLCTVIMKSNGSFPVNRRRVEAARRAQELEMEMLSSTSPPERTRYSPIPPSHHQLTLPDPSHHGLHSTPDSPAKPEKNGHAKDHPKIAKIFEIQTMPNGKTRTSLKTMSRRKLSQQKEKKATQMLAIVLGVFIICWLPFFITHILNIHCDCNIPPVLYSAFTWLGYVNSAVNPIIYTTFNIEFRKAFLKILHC
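D2 cells co-treated with compound plus 50 nM dopamine (EC20) for 90 min at 37 deg C to detect potentiation. Beta-arrestin recruitment was read as enzyme-fragment luminescence after 1 h at ambient temperature. Full response was set by 57 uM dopamine.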
D2 ag-1 – HTS Assay for Allosteric Agonists of the Human D2 Dopamine Receptor: Primary Screen for Agonists | D(2) dopamine receptor (Homo sapiens), P14416 | actives 0.53% (n = 340,000) | activation, % at 2 µM | HEK293 T-REx D2 cells, calcium flux agonist mode;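 active means activation over 3 SD above normal in the single-dose calcium agonist read, cut at about 30% in these data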; further: 0% is about no effect
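Agonism is scored from calcium flux in a force-coupled, inducible HEK293 cell line expressing D2, read kinetically for 180 s after compound addition against dopamine controls.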
D2 ag-2 – Beta-Arrestin HTS for Positive Allosteric Modulators of the Human D2 Dopamine Receptor: Agonists. D(2) dopamine receptor (Homo sapiens), P14416. DiscoveRx PathHunter D2 beta-arrestin, luminescence, 90 min; 100% = 57 uM dopamine signal. activation, % (concentration not given with the values). actives 0.084% (n = 360,000); in the data active means activation above about 40%; inconclusive means between about 15% and that limit
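DiscoveRx PathHunter D2 beta-arrestin cells (2,100/well) attached overnight, then compound-stimulated 90 min at 37 C in HBSS/10 mM HEPES/0.1% Tween-20 buffer; beta-galactosidase complementation read by luminescence after 1 h at ambient temperature. Dopamine 57 uM final (EC100) as control.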
D2 PAM-2 – HTS Assay for Positive Allosteric Modulators of the Human D2 Dopamine Receptor: Primary Screen for Potentiators; AID 485347, 2010; potentiation, % at 10 µM; D(2) dopamine receptor (Homo sapiens), P14416; actives 0.34% (n = 340,000); HEK293 T-REx D2, calcium flux, EC20 dopamine potentiation;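 active means potentiation over 3 SD above the plate norm, cut at about 30% in these data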; further: 0% is about no effect
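Tetracycline-induced HEK293 T-REx cells force-coupled to calcium signalling expressed D2; compounds were pin-added after a 10 s baseline, read kinetically 180 s, then an EC20 dopamine challenge followed with a further 180 s calcium read.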
D2 antagonist – HTS Assay for Allosteric Antagonists of the Human D2 Dopamine Receptor: Primary Screen for Antagonists | D(2) dopamine receptor (Homo sapiens), P14416 | HEK293 TREx D2 cells, calcium flux, dopamine EC80 | inhibition, % at 10 µM | actives 2% (n = 340,000); in the data active means inhibition above about 30%; inactive means below that, where a call was filed; further: 0% is about no effect
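Calcium mobilization kinetics were recorded at 1 s intervals in tetracycline-induced HEK293 T-REx D2 cells, first for 180 s after compound addition and then 180 s after EC80 dopamine.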
* marks the source's active call; other numbers are inactive results; ? = inconclusive; . = not tested or not shown. In the library only some 2.4% were active in any assay of this set; here they are far more common.

SMILES | D2 PAM-1 | D2 ag-1 | D2 ag-2 | D2 PAM-2 | D2 antagonist
COc1ccc(-c2nc(C)c(CCNC(=O)C(=O)Nc3cccc(F)c3)s2)cc1OC | . | -0.7 | . | 8.6 | .
CCN(CC)c1ccc(/C=C(\C#N)c2nc(-c3cccs3)c(NC(C)=O)s2)cc1 | . | 32.9* | . | -3.1 | 5.9
Cc1ccc(-c2[nH]c(-c3ccc(Cl)cc3)nc2SCC(=O)NCC2CCCO2)cc1 (configuration not stated) | -10.8 | 4.0 | -2.4 | -20.4 | 60.9*
C/C(N)=C(/C#N)C(=O)COC(=O)c1cc(-c2ccc(Br)cc2)nc2ccccc12 | -1.2 | 1.8 | 7.1 | -12.0 | 46.8*
CCc1cccc(NC(=O)Cn2c(-c3ccc(F)cc3)cc(C(C)=O)c2C)c1 | . | . | . | 12.6 | .
COc1ccccc1NC(=O)C(C)OC(=O)CCNS(=O)(=O)c1ccc(C)c(C)c1 (configuration not stated) | -27.8 | -0.4 | -4.9 | -14.4 | 40.0*
Cc1nc(-c2ccc(C)c(N3CCN(C(=O)Nc4ccc(Br)cc4)CC3)c2)no1 | . | 1.1 | . | 15.6 | .
O=[N+]([O-])c1ncccc1OCc1ccccc1Br | -4.5 | -0.5 | -3.8 | -11.3 | 34.3*
CC1CN(C(=O)COC(=O)Cc2c(Cl)cccc2Cl)CC(C)O1 (configuration not stated) | -5.7 | . | 2.1 | . | .
CCOc1ccc(CNc2ccc(N3CCN(Cc4ccccc4)CC3)cc2)cc1 | -23.1 | 0.0 | 2.7 | -8.4 | 59.0*
CC1CCN(CCCCOc2ccccc2Br)CC1 | -24.6 | 0.7 | -6.2 | -26.6 | 90.7*
CC(=O)O[C@]1(C(C)=O)CC[C@H]2[C@@H]3C=C(Cl)C4=CC(=O)[C@@H]5C[C@@H]5[C@]4(C)[C@H]3CC[C@@]21C | -5.0 | 0.6 | -2.9 | 6.1 | 39.6*
O=C(CCN1CCN(C(=O)c2ccco2)CC1)Nc1ccc(F)cc1 | -13.4 | 33.5* | 0.2 | -26.7 | 11.3
CCC1CCCCN1CCCNC(=O)c1cc2c(=O)oc3ccc(C)cc3c2s1 (configuration not stated) | -24.4 | 0.8 | 3.2 | -1.7 | 35.5*
Cn1nnc2cc(C(=O)N3CCCCCC3)ccc21 | 1.6 | 0.5 | -0.9 | -7.0 | -15.5
Cc1ccc(C)c(N2CCN(Cc3nnnn3C3CCCCC3)CC2)c1 | -7.6 | 1.0 | -2.3 | 12.7 | 7.5
Cc1ccc2c(=O)c(C(=O)c3ccc(F)cc3)cn(CC(=O)NCc3ccco3)c2n1 | 15.4 | 0.3 | 5.2 | -1.8 | 33.1*
CCCc1cc(=O)oc2cc(C)c3c(-c4cccc(OC)c4)coc3c12 | . | 4.6 | . | -10.8 | .
Cc1cc(NS(=O)(=O)c2ccccc2)cc(Cl)c1O | 88.1* | 0.5 | ? | 6.3 | -4.7
O=C(c1ccc2c3c(cccc13)CC2)C1CCCN(C(=O)c2cc[n+]([O-])cc2)C1 (configuration not stated) | -1.8 | 0.2 | -3.4 | -0.3 | 11.3
Cc1ccc(-n2nnc3c(SCC(=O)NCC4CCCO4)ncnc32)cc1 (configuration not stated) | -2.2 | -1.2 | 3.5 | . | 46.4*
Fc1ccc(Nc2nc(SCc3cccc(Cl)c3)nc3ccccc23)cc1 | . | 0.6 | . | 3.7 | .
Cc1ccccc1-c1nnc(CN2CCN(c3ccccn3)CC2)o1 | . | . | . | -18.9 | .
CSC1=NSC2=NC(=O)/C(=C\c3cccs3)C(=N)N12 | 1.0 | 0.1 | -3.8 | -5.2 | 3.9
CNCCCCOc1ccccc1-c1ccccc1 | -36.7 | 0.9 | -2.1 | -30.8 | -16.3
SMILES | D2 PAM-1 | D2 ag-1 | D2 ag-2 | D2 PAM-2 | D2 antagonist
Cc1ccsc1C1NC(=O)c2ccccc2N1 (configuration not stated) | -15.2 | 0.8 | 1.3 | 32.6* | -8.8
CN(C)CCOCCOc1ccccc1-c1ccccc1 | -21.4 | 1.2 | 1.2 | 28.7 | -16.1
CNC(=S)N(CCc1cccc(C)c1)Cc1cc2cc(OC)c(OC)cc2[nH]c1=O | -6.8 | 0.3 | -1.8 | 1.2 | 30.3*
O=C(O)CCc1ccc(-c2ccc(Cl)cc2)n1CC(=O)Nc1ccccc1 | -4.9 | -2.0 | -1.2 | 35.6* | -8.6
Cn1c(SCC(=O)N2CCCc3ccccc32)ncc(C(=O)Nc2ccc(Cl)cc2)c1=O | . | 0.6 | . | -5.3 | .
CCc1nnc(NC(=O)C(C)N2C(=O)C3C4C=CC(C4)C3C2=O)s1 (configuration not stated) | -4.4 | 0.6 | -2.0 | -10.3 | 32.8*
O=C(CN1CCCCCC1)Nc1ccc(Br)cn1 | -2.6 | -1.5 | -5.1 | 12.0 | 41.3*
COc1ccc(CCNC(=O)CSc2nc3[nH]ncc3c(=O)n2-c2ccccc2OC)cc1OC | 6.6 | 2.6 | -1.3 | 8.9 | 36.7*
Cn1nc(C(F)(F)F)c(C#N)c1N1CCN(c2cccc(C(F)(F)F)c2)CC1 | -28.9 | 1.1 | -2.5 | -19.0 | 43.2*
COc1ccc(N(C(=O)c2snc(C(N)=O)c2N)C(C(=O)NCc2ccccc2)c2ccc(O)cc2)cc1 (configuration not stated) | 0.9 | 0.1 | -0.3 | -2.9 | 0.3
Cn1ncc2c(NCc3cccc(Cl)c3)ncnc21 | . | 0.2 | . | 5.0 | .
CCCc1cc(=O)[nH]c2nnc(SCC(=O)Nc3cccc(C)c3)n12 | . | -0.5 | . | 1.8 | .
Cc1ccc(C(=O)O/N=C(\N)c2cccnc2)cc1[N+](=O)[O-] | 66.2* | -0.4 | 7.3 | -3.2 | -4.8
CCOC(=O)N1CCN(C2OC(=O)c3ccccc32)CC1 (configuration not stated) | -13.1 | 1.4 | -0.4 | 14.2 | -2.9
O=C(CCc1nc2cccnc2n1Cc1cccs1)Nc1cccc(C(F)(F)F)c1 | . | . | . | -11.0 | .
Cn1c(=O)cc(OCCCC(=O)NCCCN2CCN(Cc3ccccc3)CC2)c2ccccc21 | -19.0 | -0.7 | -2.1 | -14.3 | -23.0
Cc1c(NC(=O)c2cccc(NC(=O)Cc3ccc(Cl)cc3)c2)c(=O)n(-c2ccccc2)n1C | -1.0 | 0.4 | -1.6 | 0.7 | 32.7*
COc1ccc(OC)c(N(C(=O)c2snc(C(N)=O)c2N)C(C(=O)NCc2ccccc2)c2ccc(O)cc2)c1 (configuration not stated) | 1.2 | 1.4 | -0.4 | -2.7 | 43.4*
O=C(CSc1cc(Cl)ccc1Cl)NC1CC1 | -6.2 | 0.2 | -4.9 | 14.9 | 0.4
Cc1cc(C)cc(NC(=O)[C@H](NC(=O)[C@@H]2Cc3ccccc3CN2)c2ccccc2)c1 | -20.9 | 0.1 | -2.6 | -20.1 | 40.1*
Cc1coc2c1c(C)cc1oc(=O)c(Cc3ccccc3)c(C)c12 | 11.1 | 0.8 | -1.0 | -1.8 | 42.8*
COC(=O)c1ccc(OCC(O)CN2CCN(CC(O)COc3ccc(C(=O)OC)cc3)CC2)cc1 (configuration not stated) | -3.7 | 0.0 | -1.8 | 10.4 | 3.6
COc1ccc(OC)c(S(=O)(=O)NCCc2sc(C)nc2C)c1 | . | -1.9 | . | -2.0 | .

Bioassay records (PubChem BioAssay)
